Inconclusive results are not listed. Active and inactive are the calls of the source. Unless noted, the call rests on the fitted dose curve; in most records, active means well fitted curve in the direction sought with a large enough effect in the repeat runs; inconclusive means weak or mixed curves; inactive means no such curve, though single readings can be large; an effect the other way counts as inactive or inconclusive.
How the values were obtained:
[1] = qHTS assay for small molecule agonists of the p53 signaling pathway (AID 651631; calls by dose curve; further: nearly all actives have a fitted effect of over 15% in size)
In short: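 We treat p53RE-bla HCT-116 cells with compounds for 16 h at 37 °C, add LiveBLAzer B/G FRET substrate for 2 h at room temperature, and measure fluorescence intensity.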

[2] = qHTS assay for small molecules that induce genotoxicity in human embryonic kidney cells expressing luciferase-tagged ATAD5 (AID 651632); further: nearly all actives have a fitted effect of over 15% in size
In short: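 HEK293T cells carrying luciferase-tagged ATAD5 were given compound or DMSO vehicle and incubated 16 hr at 37C, 5% CO2. Luciferase activity was read after 30 min at room temperature with Amplite; a rise signals genotoxic stress.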

[3] = qHTS assay for small molecule agonists of the p53 signaling pathway - cell viability (AID 651633; calls by dose curve;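 further: p53RE-bla HCT reporter cells with a stable beta-lactamase p53 reporter; series mostly up to about 83 µM; nearly all actives have a fitted effect of over 30% in size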)
In short: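 Viability counter-read: CellTiter-Glo luminescence (30 min, room temperature) in the same p53RE-bla plates. These plates had been exposed to compounds for 16 h at 37 C.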

[4] = qHTS assay for small molecules that induce genotoxicity in human embryonic kidney cells expressing luciferase-tagged ATAD5 - cell viability (AID 651634; calls by dose curve; further: nearly all actives have a fitted effect of over 25% in size)
In short: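 HEK293T cells carrying luciferase-tagged ATAD5, 2,000 cells/well, exposed to compound for 15.5 hr at 37C. Viability read as live-cell protease activity by CellTiter-Fluor fluorescence after 30 min at 37C.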

[5] = qHTS assay for small molecule disruptors of the mitochondrial membrane potential - cell viability (AID 720634; calls by dose curve;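 further: human HepG2 liver cancer cells; series mostly up to about 83 µM; nearly all actives have a fitted effect of over 20% in size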)
In short: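 HepG2 cells, 2,000 per well, attached overnight, then treated 1 hr at 37 C, 5% CO2. Viability read as ATP by CellTiter-Glo luminescence after 30 min at room temperature. Read in the same wells as the m-MPI membrane-potential dye assay.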

[6] = qHTS assay to test for compound auto fluorescence at 590 nm (red) in HepG2 cells (AID 720674)
In short: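 We screened compounds on adherent HepG2 cells, incubating them for an hour at 37 C in 5% CO2 before reading emission at 590 nm under 540 nm excitation; values reflect equivalence to Rose Bengal sodium fluorescence.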

[7] = qHTS assay to test for compound auto fluorescence at 535 nm (green) in HepG2 cells (AID 720675)
[8] = qHTS assay to test for compound auto fluorescence at 460 nm (blue) in HEK293 cells (AID 720678)
In short: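 Auto fluorescence in the blue band was quantified as triamterene equivalency. HEK293 cells were seeded at 2,000/well, dosed after a 4-5 hr attachment, and kept overnight at 37C before the 405/460 nm reading.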

[9] = qHTS assay to test for compound auto fluorescence at 590 nm (red) in HEK293 cells (AID 720679)
In short: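 Autofluorescence equivalency to Rose Bengal sodium, 540/590nm, in HEK293 cells exposed overnight to 23 nL compound per well.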

[10] = qHTS assay for small molecule disruptors of the mitochondrial membrane potential (AID 720635)
In short: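 Mitochondrial membrane potential tracked with Mito-MPS dye, red aggregates (ex 540/em 590 nm) against green monomers (ex 490/em 535 nm). Compound treatment 1 hr at 37C, dye 30 min in HepG2.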
On the % scale 0 is the no-effect control and ±100 the full control effect.

CNC(=O)Oc1ccccc1C(C)C
inactive: Potency [1] | outcome [2] | Potency [3] | Potency [4] | Potency [5] | outcome [6] | outcome [7] | outcome [8] | outcome [9]

COP(=O)(O)OC
inactive: Potency [1] | outcome [2] | Potency [3] | Potency [4] | Potency [5] | Potency [10] | outcome [6] | outcome [7] | outcome [8] | outcome [9]

CC(=O)OCC1=C(C(=O)O)N2C(=O)[C@@H](N)[C@H]2SC1
inactive: Potency [1] | outcome [2] | Potency [3] | Potency [4] | Potency [5] | Potency [10] | fluorescence, relative to Rose Bengal [6] 0.341% [at 18.6 µM] | fluorescence, % of fluorescein control [7] 0.0248% [at 18.6 µM] | fluorescence, % of fluorescent control [9] 0.0847% [at 18.6 µM]

O=C1CC(=O)NC(=O)N1
inactive: Potency [1] | outcome [2] | Potency [3] | Potency [4] | Potency [5] | outcome [6] | outcome [7] | outcome [8] | outcome [9]

O=CCCl
inactive: Potency [1] | outcome [2] | Potency [3] | Potency [4] | Potency [5] | outcome [6] | outcome [7] | outcome [8]

C=C(Cl)CSC(=S)N(CC)CC
inactive: Potency [1] | outcome [2] | Potency [3] | Potency [4] | Potency [5] | outcome [6] | outcome [7] | outcome [8] | outcome [9]

O=C1CCCCC1Cl (stereo unspecified)
inactive: Potency [1] | outcome [2] | Potency [3] | Potency [4] | Potency [5] | Potency [10] | outcome [6] | outcome [7] | outcome [8] | outcome [9]

CN(C)C(=O)Oc1cc(OC(=O)N(C)C)cc(C(O)CNC(C)(C)C)c1 (stereo unspecified)
inactive: Potency [1] | outcome [2] | Potency [3] | Potency [4] | Potency [5] | fluorescence, relative to Rose Bengal [6] 0.42% [at 18.6 µM] | fluorescence, % of fluorescein control [7] 0.0476% [at 18.6 µM] | fluorescence, % of triamterene [8] 0.0042% [at 18.6 µM] | fluorescence, % of fluorescent control [9] 0.104% [at 18.6 µM]

CC(Cl)(Cl)Cl
inactive: Potency [1] | outcome [2] | Potency [3] | Potency [4] | Potency [5] | outcome [6] | outcome [7] | outcome [8] | outcome [9]

CN(CCO)CCO
inactive: Potency [1] | outcome [2] | Potency [3] | Potency [4] | Potency [5] | outcome [6] | outcome [7] | outcome [8]

C=CCCC#N
inactive: Potency [1] | outcome [2] | Potency [3] | Potency [4] | Potency [5] | outcome [6] | outcome [7] | outcome [8]

O=C/C=C/c1ccco1
inactive: Potency [1] | outcome [2] | Potency [3] | Potency [4] | Potency [5] | Potency [10] | outcome [6] | outcome [7] | outcome [8] | outcome [9]

BrCCc1ccccc1
inactive: Potency [1] | outcome [2] | Potency [3] | Potency [4] | Potency [5] | outcome [6] | outcome [7] | outcome [8] | outcome [9]

CCC(C)(C#N)N=NC(C)(C#N)CC (stereo unspecified)
inactive: Potency [1] | outcome [2] | Potency [3] | Potency [4] | Potency [5] | outcome [6] | outcome [7] | outcome [8]

COc1cccc(C=O)c1
inactive: Potency [1] | outcome [2] | Potency [3] | Potency [4] | Potency [5] | outcome [6] | outcome [7] | outcome [8]

CCOC(=O)c1ncn2c1CN(C)C(=O)c1c(I)cccc1-2
inactive: Potency [1] | outcome [2] | Potency [3] | Potency [4] | Potency [5] | outcome [6] | outcome [7] | outcome [8]

CC(=O)CN(CC(C)=O)N=O
inactive: Potency [1] | outcome [2] | Potency [3] | Potency [4] | Potency [5] | outcome [6] | outcome [7] | outcome [8]

C/C=C/CC#N
inactive: Potency [1] | outcome [2] | Potency [3] | Potency [4] | Potency [5] | outcome [6] | outcome [7] | outcome [8] | outcome [9]

CNC(=O)O/N=C(/CSC)C(C)(C)C
inactive: Potency [1] | outcome [2] | Potency [3] | Potency [4] | Potency [5] | outcome [6] | outcome [7] | outcome [8] | outcome [9]

O=C(O)CBr
inactive: Potency [1] | outcome [2] | Potency [3] | Potency [4] | Potency [5] | outcome [6] | outcome [7] | outcome [8] | outcome [9]

Cc1cccc2sc3nncn3c12
inactive: Potency [1] | outcome [2] | Potency [3] | Potency [4] | Potency [5] | outcome [6] | outcome [7] | outcome [8] | outcome [9]

CNC(=O)NC(O)C(Cl)(Cl)Cl (stereo unspecified)
inactive: Potency [1] | outcome [2] | Potency [3] | Potency [4] | Potency [5] | outcome [6] | outcome [7] | outcome [8] | outcome [9]

CCN[C@@H](C)Cc1ccccc1
inactive: Potency [1] | outcome [2] | Potency [3] | Potency [4] | Potency [5] | outcome [6] | outcome [7] | outcome [8] | outcome [9]

c1ccc2c(c1)CCNC2
inactive: Potency [1] | outcome [2] | Potency [3] | Potency [4] | Potency [5] | outcome [6] | outcome [7] | outcome [8] | outcome [9]

CC(C)NCC(O)c1ccc([N+](=O)[O-])cc1 (stereo unspecified)
inactive: Potency [1] | outcome [2] | Potency [3] | Potency [4] | Potency [5] | Potency [10] | outcome [6] | outcome [7] | outcome [8] | outcome [9]

COc1ccccc1OC
inactive: Potency [1] | outcome [2] | Potency [3] | Potency [4] | Potency [5] | outcome [6] | outcome [7] | outcome [8] | outcome [9]

COC(=O)[C@@H](N)CCCN/C(N)=N/[N+](=O)[O-]
inactive: Potency [1] | outcome [2] | Potency [3] | Potency [4] | Potency [5] | Potency [10] | outcome [6] | outcome [7] | outcome [8] | outcome [9]
